In PubChem BioAssay AID504329 (Southern Research Specialized Biocontainment Screening …, 2011):
Among all 340,000 compounds or so, about 1,000 (0.29%) were called active. A selection follows. Potency and affinity values are given separately. Unmarked numbers belong to inactive results. Cut-off read from the data, not from the text of the source: inconclusive = inhibition above about 27% without an active follow-up result; inactive = below that.

experiment: H1N1 influenza NS1A inhibitors, functional cell based assay (AID 504329); details: percent inhibition, at 12.5 µM, hits give high values

| SMILES | inhibition |
| --- | --- |
| O=C(CN1CCN(C(=O)c2ccco2)CC1)Nc1ccccc1 | 0.71% |
| CN(C)c1nc2c(c(=O)[nH]c(=O)n2C)n1CCCc1ccccc1 | -3.17% |
| CCc1cccc(CC)c1NC(=O)CN(CC(=O)O)CC(=O)O | 5.31% |
| O=C(O)CP(=O)(O)O | -2.09% |
| Cn1c(=O)c2cc(S(=O)(=O)NC(C(=O)N3CCCCCC3)c3ccccc3)ccc2n(C)c1=O (stereo not drawn) | -3.38% |
| COc1ccccc1-c1cc(C(=O)NC(C)c2ccccc2)no1 (stereo not drawn) | 10.7% |
| O=C(Cc1c(F)cccc1Cl)Nc1ccccn1 | -10.5% |
| Nc1nc(N)c(Cc2ccc(Cl)cc2Cl)c(N)n1 | -5.28% |
| CNc1cc(C(F)(F)F)nc(-c2ccccn2)n1 | -7.32% |
| Clc1ccc(COc2ccccn2)c(Cl)c1 | 18.9% |
| Cc1n[nH]c(C)c1Cc1c(F)cccc1Cl | -22.1% |
| Cc1nc(N)c(Cc2ccccc2F)c(N)n1 | -3.84% |
| N#C/C(=C/c1ccc(-c2ccc(C(=O)O)c(Cl)c2)o1)C(=O)NCC1CCCO1 (stereo not drawn) | 9.84% |
| CN(CC(=O)Nc1ccncc1)S(=O)(=O)c1ccc(Cl)cc1 | 4.38% |
| CC(C)S(=O)(=O)c1cnc(N2CCOCC2)nc1N | -0.07% |
| Cc1cc(C(=O)CSc2nnc(N)s2)c(C)n1Cc1cccs1 | -7.01% |
| CCS(=O)(=O)N(CC(=O)Nc1cccc2ccccc12)c1ccc(OC)cc1 | -2% |
| CC(=O)Nc1ccc(NC(=O)C(NS(=O)(=O)c2cccc3nsnc23)C(C)C)cc1 (stereo not drawn) | 4.6% |
| Cc1ccc(-c2cn(C[C@H]3CC[C@@H]([C@@H]4CC[C@H](Cn5cc(-c6ccc(C)cc6)nn5)O4)O3)nn2)cc1 | 1.46% |
| c1ccc(-c2cn(C[C@H]3CC[C@@H]([C@@H]4CC[C@H](Cn5cc(-c6ccccc6)nn5)O4)O3)nn2)cc1 | 1.07% |
| c1cncc(-c2cn(C[C@H]3CC[C@@H]([C@@H]4CC[C@H](Cn5cc(-c6cccnc6)nn5)O4)O3)nn2)c1 | -3.65% |
| c1cncc(-c2cn(C[C@H]3CC[C@H](Cn4cc(-c5cccnc5)nn4)O3)nn2)c1 | -19.1% |
| COc1ccc(-c2cc(C#N)nc(NN)n2)cc1 | 4.09% |
| N/C(CSc1ccccn1)=N\OCc1c(Cl)cccc1Cl | -0.92% |

| SMILES | inhibition |
| --- | --- |
| Cc1ccc(CNC(=O)CSc2ccc(-c3ccco3)nn2)cc1 | 0.95% |
| CCC(=O)Nc1cc(-c2nn(CC(=O)N3CCCCC3)c(=O)c3ccccc23)ccc1N1CCOCC1 | -7.33% |
| C=CC[C@H]1C=C[C@@H](C(C(=O)OC)C(=O)OC)CN1C(C)=O | -4.78% |
| COCCOC(=O)c1c(NC(=O)COC(=O)Cc2cccc(OC)c2)sc(C(N)=O)c1C | 6.16% |
| C/C(=N/NC(=O)c1cc2ccccc2cc1O)c1ccco1 | -9.07% |
| C/C(=N\NC(=O)c1cc2ccccc2cc1O)c1cccs1 | -6% |
| O=C(N/N=C/c1ccccn1)c1cc(Br)ccc1O | -2.68% |
| C/C(=N\NC(=O)c1cc(Br)ccc1O)c1cccs1 | 0.04% |
| CN1CCc2cc3c(c4c2C1CC41CCC(=NO)CC1)OCO3 (stereo not drawn) | 4.88% |
| C=CCOC(=O)C1=C[C@H](C2CC2)[C@@H](CCCO)[C@H](OCC)O1 | -9.11% |
| CC(C)/C=C/C(=O)N1CCCC(N2CCN(c3ccccc3F)CC2)C1 (stereo not drawn) | -4.31% |
| COc1ccc(OC)c(NC(=O)CSc2nn3c(=O)c(C)nnc3s2)c1 | 12.7% |
| Cc1ccccc1CSc1nn2c(=O)c(C)nnc2s1 | -4.51% |
| COc1ccccc1NC(=O)CSc1nnc(C)s1 | 4.51% |
| Cc1nnc2sc(SCc3ccccc3Cl)nn2c1=O | -4.7% |
| O=C(/C=N/O)NCc1ccncc1 | -2.91% |
| O=C(CC(NS(=O)(=O)c1ccc(Cl)cc1)c1ccco1)NCc1ccco1 (stereo not drawn) | -0.25% |
| Cc1ccccc1NC(=S)N(Cc1cccnc1)Cc1ccco1 | 17% |
| Cc1cc(C(=O)NCCCOC(C)C)c2ccccc2n1 | 5.34% |
| COc1ccc(-c2csc(NC(=O)CCCc3nc4ccccc4c(=O)[nH]3)n2)cc1OC | 0.34% |
| N#Cc1ccc(CSc2nnc3[nH]c(=O)cc(N)n23)cc1 | -7.19% |
| O=C(COc1ncnc2ccccc12)NC1CCCCC1 | 9.63% |
| COc1ccc(CC(=O)NC(C)c2nnc(SCC(=O)Nc3cc(C)ccc3OC)n2C)cc1 (stereo not drawn) | -9.49% |
| O=c1cnnc(N/N=C/c2ccccn2)[nH]1 | 20.5% |
